Data published in PubChem BioAssay (NCI).
About 83,000 compounds went through this panel and 20% of them were active in at least one assay; those are over-represented in the sample as a whole.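 The endpoint reported here, percent growth, reads 100 for growth as untreated, 0 for no net growth and -100 for all cells dead.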 A number with no mark means an inactive call. Calls of active or inactive are those of the source. How the source made its calls: active means growth percent below 10; inactive means the rest.

Tests used:
Assay in all cases: NCI-60 one-dose screen, 48 h (100 = growth as untreated, 0 = no growth, -100 = all killed)
Conditions in all cases: 10 µM unless noted
[1] = system: SK-MEL-2 melanoma
[2] = system: EKVX NSCLC
[3] = system: SN12C renal
[4] = system: UO-31 renal
[5] = system: TK-10 renal
[6] = system: ACHN renal
[7] = system: CAKI-1 renal
[8] = system: A498 renal
[9] = system: CCRF-CEM leukemia
[10] = system: MOLT-4 leukemia

Structure (SMILES)	growth [1] [%]	growth [2]	growth [3]	growth [4]	growth [5]	growth [6]	growth [7]	growth [8]	growth [9]	growth [10]
C=C(CN1CC=CCC1)[C@@H]1CC[C@]2(C(=O)OC)CC[C@]3(C)[C@H](CC[C@@H]4[C@@]5(C)CC[C@H](OC(C)=O)C(C)(C)[C@@H]5CC[C@]43C)[C@@H]12	103	109%	92.8%	86.4%	121%	102%	81.2%	113%	82.7%	82.1%
CCN(CC)CCCCCCCNc1cc(OC)cc2c(C)ccnc12	109	86.7%	81.6%	38.2%	110%	87.7%	94%	63.2%	83.7%	72%
COc1cc(NC(C)CCCN)c2ncccc2c1Oc1ccc(Cl)cc1 (stereo not given)	102	77.1%	77.3%	41.5%	101%	82.6%	68.7%	71.1%	77%	52.9%
COc1cc(CN2CCO[C@H](COc3cccc(F)c3)C2)ccc1Cl	31	46.3%	29.3%	45.6%	46.9%	53.9%	41.3%	30.6%	42.8%	52.8%
CC[C@H](Nc1nc(C)nc(N)c1C#N)c1nc2cccc(NCc3ccc(C(=O)NO)cc3)c2c(=O)n1-c1ccccc1	67.2	12.7%	7.89% (active)	-12.5% (active)	2% (active)	2.03% (active)	-11.1% (active)	-27.1% (active)	6.17% (active)	2.8% (active)
C/C(=N\NC(=S)N1CCCCC1)c1ccccn1	34.3	-4.33% (active)	21%	-13.6% (active)	22.4%	17.3%	-4% (active)	-13.5% (active)	8.62% (active)	-3.73% (active)
COc1c(C(=O)/C=C/c2ccc(C)o2)c(O)cc2occc12	82.2	68.6%	82.6%	81.2%	100%	97.6%	74.2%	66.6%	84.6%	64%
CCOC(=O)NNc1cccc(Cl)c1	116	90.6%	114%	70.6%	120%	93.5%	90%	85.5%	103%	113%
O=[N+]([O-])c1cccc(N=C(Nc2cccc([N+](=O)[O-])c2)c2ccccc2)c1	77.9	81.4%	83.4%	40.5%	78.8%	93.8%	80.3%	104%	65.3%	59.4%
CC1=C(O)C(=O)C(c2c(C)cc(C)c(Br)c2C)=C(O)C1=O	81.6	81.8%	55%	83.7%	73.6%	54%	50.2%	64.1%	43.1%	54.6%
CC(=O)O[C@H]1[C@H](CC#CC#CC[C@@H]2C[C@]3(C)[C@H]4CC=C5[C@H]6[C@@H](C)[C@H](C)CC[C@]6(C(=O)NCCN(CCN)CCN)CC[C@@]5(C)[C@]4(C)CC[C@H]3C(C)(C)[C@H]2OC(C)=O)C[C@]2(C)[C@H]3CC=C4[C@H]5[C@@H](C)[C@H](C)CC[C@]5(C(=O)NCCN(CCN)CCN)CC[C@@]4(C)[C@]3(C)CC[C@H]2C1(C)C	67	-6.42% (active)	51.9%	33.7%	110%	75.9%	35%	122%	19.8%	26.8%
N=c1n(Cc2ccccc2)c(N)cc(=O)n1Cc1ccccc1	94.6	0.834% (active)	12.8%	13.4%	16.4%	4.21% (active)	0.138% (active)	40.6%	21.4%	-28.6% (active)
COC(=O)CNS(=O)(=O)c1ccc2c(c1)Cc1cc(S(=O)(=O)NCC(=O)OC)ccc1-2	108	99.6%	97.5%	87.1%	107%	102%	92.1%	106%	104%	99.8%
